This note sets out measurements from ChEMBL document CHEMBL1156829.

Several values for one entry are separate records, joined by “and”; a condition that tells them apart may be missing. Equal entries are not always repeated. Over roughly 5,400 compounds, “IFI” has its median near 2; the highest 2% begin near 22. This excerpt belongs to a sample that is enriched for the highest values.

This assay is described as follows: NOVARTIS: Inhibition Frequency Index (IFI) - the number of HTS assays where a compound showed > 50% inhibition/induction, expressed as a percentage of the number of assays in which the compound was tested. Type of assay: functional.
Consider GNF-Pf-2945, CHEMBL581676, for which the IFI is 1.82%.

In turn, GNF-Pf-1437, CHEMBL576411 returned an IFI of 14.3%.

As for GNF-Pf-448, CHEMBL580641, the IFI worked out at 30%.

Take `CCc1ccc(C=NNC(=O)COc2ccc3c(c2)OCO3)cc1`: the IFI came out at 0%.

Compound `COc1cccc2c1C(=O)C1C(O)=C3C(=C(O)C1C2=O)CC(O)(C(C)=NN=C1CC(C)(C)N(O)C(C)(C)C1)CC3OC1CC(C)(N)C(O)CO1` (stereo unspecified) showed an IFI of 21.4%.

`COc1cccc2c1C(=O)c1c(O)c3c(c(O)c1C2=O)C[C@](O)(C(C)=O)C[C@@H]3O[C@H]1C[C@@H](N)[C@H](O)[C@H](C)O1` returned an IFI of 19.7%.

`COc1cccc2c1C(=O)c1c(O)c3c(c(O)c1C2=O)C[C@@](O)(C(=O)CO)C[C@@H]3O[C@@H]1C[C@H](N)[C@H](O)[C@H](C)O1` had an IFI of 25.6%.

Take `Cc1ccc(-c2cc(C(=O)OCC(=O)c3cccc([N+](=O)[O-])c3)c3cc(C)ccc3n2)cc1`: the IFI was found to be 0%.

Consider `Cc1cc(C)c2cc(CN(CCN(C)C)C(=S)NCCCN(C)C)c(=O)[nH]c2c1`, for which the IFI came to 3.12%.

On to `CC1=C(CO)C(=O)O[C@@H]([C@@H](C)[C@H]2CC[C@H]3[C@@H]4C[C@H]5O[C@]56[C@@H](O)C=CC(=O)[C@]6(C)C4CC[C@]23C)C1` (stereo partly specified), for which the IFI amounted to 32.1%.

`Cc1ccn2c(NC(C)(C)CC(C)(C)C)c(-c3ccccc3OC(=O)CCc3ccccc3)nc2c1`: the IFI was determined as 3.74%.

Regarding `c1ccc(-c2cc(N3CCOCC3)nc(-c3ccccn3)n2)nc1`, the IFI came out at 15.4%.

The compound `COc1ccc(NC(=O)CCCCCn2c(SCc3cc(=O)oc4cc(O)ccc34)nc3ccsc3c2=O)cc1` returned an IFI of 0%.

Regarding `Cc1ccc(C=Cc2ccc(N(C)C)cc2)[n+](C)c1`, the IFI is 15.4%.

On to `CCCCCC[n+]1ccccc1C=Cc1ccc(N(C)C)cc1`, for which the IFI is 27.6%.

As to `CC(C)CC[n+]1ccccc1C=Cc1ccc(N(C)C)cc1`, the IFI was 15.4%.

Regarding `CC[n+]1ccccc1C=Cc1ccc(N(C)C)cc1`, the IFI is 6.57% and 5.88%.

`CN(C)c1ccc(/C=C/c2cccc(/C=C/c3ccc(N(C)C)cc3)[n+]2C)cc1` had an IFI of 25%.

For the compound `CN(C)c1ccc(/C=C/c2cccc[n+]2C)cc1`, the IFI was found to be 6.3%.

`CC1CCCCN1CCCNc1ncc(C(=O)NCCc2ccccc2)c(NCC2CCCO2)n1` (stereo unspecified) had an IFI of 3.81%.

In turn, `CCCCNC(=S)N(Cc1cccs1)Cc1cc2cc(C)ccc2[nH]c1=O` returned an IFI of 1.82%.

With `CC(C)(C)c1ccc(CNC(=O)C(Cc2ccc(O)cc2)c2ccccc2)cc1` (stereo unspecified), the IFI was determined as 0%.

In turn, `O=C(CSc1oc(-c2ccc(Cl)cc2)nc1[P+](c1ccccc1)(c1ccccc1)c1ccccc1)c1ccccc1` yielded an IFI of 21.4%.

Take `C=CCSc1oc(-c2ccco2)nc1[P+](c1ccccc1)(c1ccccc1)c1ccccc1`: the IFI came to 23.1%.

For `CCOC(=O)C1=C(CC)NC2=C(C(=O)CC(C)(C)C2)C1c1ccccc1F` (stereo unspecified), the IFI was 4.6%.

The compound `CCC(/C=C1\Sc2ccc(OC)cc2N1CCCS(=O)(=O)O)=C\c1sc2ccc(OC)cc2[n+]1CCCS(=O)(=O)O` registered an IFI of 22.7%.

For the compound `CCN1/C(=C/c2cccc[n+]2C)Sc2ccc(OC)cc21`, the IFI was 15.4%.

As to `CC[n+]1c(/C=C(C)/C=C2\Sc3ccccc3N2CCO)sc2ccccc21`, the IFI worked out at 7.69%.

For `CCOC(=O)c1c(C)[n+](-c2ccc(C)cc2)c(CC)c2cc(OC)c(OC)cc12`, the IFI worked out at 2.29%.

Compound `Cc1ccc(-c2c3c4n(c(-c5ccc(Cl)cc5)cn4c2C(=O)Nc2ccccc2Cl)CCCC3)cc1` came in with an IFI of 6.06%.

The compound `CCCCN(CCCC)[P+](N(CCCC)CCCC)(N(CCCC)CCCC)N(CCCC)CCCC` returned an IFI of 27.3%.

With `CCC(=O)N1CCc2cc(Br)cc(S(=O)(=O)N3CC(C)CC(C)C3)c21` (stereo unspecified), the IFI was 0%.

`COc1ccc2nc3cc(Cl)ccc3c(NCCN(CCN)CCN)c2c1` had an IFI of 14.5%.

`CN(C)c1ccc(-c2nc(-c3ccc(-c4[nH]c(-c5ccc(N(C)C)cc5)nc4-c4ccccc4)cc3)c(-c3ccccc3)[nH]2)cc1` yielded an IFI of 12.5%.

In the case of `CN(C)c1ccc(-c2cc(-c3ccccc3)[s+]c(-c3ccccc3)c2)cc1`, the IFI was found to be 31.4%.

For the compound `CN(C)c1ccc(C(=Cc2cc(-c3ccccc3)cc(-c3ccccc3)[o+]2)c2ccc(N(C)C)cc2)cc1`, the IFI was 12.7%.

`COc1ccc(-c2nc(NC(=O)CS(=O)(=O)c3ccccc3)sc2C)cc1` yielded an IFI of 0%.

The compound `C1=C(c2ccc(CN3CCCCC3)cc2)N2CCN=C2c2ccccc21` gave an IFI of 2.98%.

In the case of `Cc1cc(S(=O)(=O)NC(Cc2ccc([N+](=O)[O-])cc2)C(=O)O)c(Cl)cc1Cl` (stereo unspecified), the IFI amounted to 1.03%.

Turning to `Cc1ccc2ncnc(Nc3cccc(C(F)(F)F)c3)c2c1`, the IFI was 4.41%.

Compound `c1ccc(Oc2ccc(Nc3nc4nonc4nc3Nc3ccc(Oc4ccccc4)cc3)cc2)cc1` showed an IFI of 0%.

Compound `FC(F)(F)c1cccc(Nc2nc3nonc3nc2Nc2ccc(Cl)cc2)c1` had an IFI of 22.7%.

Regarding `FC(F)(F)c1cccc(Nc2nc3nonc3nc2Nc2ccc(Br)cc2)c1`, the IFI was found to be 22.2%.

With `Clc1ccc(Nc2nc3nonc3nc2Nc2ccc(Cl)c(Cl)c2)cc1Cl`, the IFI stood at 7.14%.

The compound `Clc1ccccc1Nc1nc2nonc2nc1Nc1cccc(Br)c1` displayed an IFI of 15.4%.

On to `CCN(CC)c1scc(-c2ccc(Br)cc2)[s+]1`, for which the IFI amounted to 7.69%.

As for `COc1ccc(C2=C(c3ccc(OC)cc3)C3(c4ccccc4)C(=O)C2(c2ccccc2)C2C(=O)N(c4ccc(F)cc4)C(=O)C23)cc1` (stereo unspecified), the IFI was determined as 0%.

As to `CCN1/C(=C/c2cccc[n+]2C)C=Cc2cc(C)ccc21`, the IFI is 15.4%.

`CCN1/C(=C/C=C/C2=[N+](C)c3ccc(C)cc3C2(C)C)C=Cc2ccccc21` returned an IFI of 28.6%.

The compound `CCN1/C(=C\C=C\C2=[N+](C)c3ccccc3C2(C)C)N(c2ccccc2)c2ccccc21` returned an IFI of 28.6%.

On to `CN(/C=C/C1=[N+](C)c2ccc(Cl)cc2C1(C)C)c1ccccc1`, for which the IFI amounted to 0%.

As for `COCCN1C(=O)c2ccccc2C(C(=O)Nc2cccc(C(F)(F)F)c2)C1c1cccs1` (stereo unspecified), the IFI was 9.09%.

`CC1CCN(S(=O)(=O)c2ccc(C(=O)Nc3sc4c(c3C(N)=O)CCN(C)C4)cc2)CC1` registered an IFI of 0%.

As to `COc1nc(C)nc(NC(=O)NC(=O)c2c(OC)ccc([N+](=O)[O-])c2OC)n1`, the IFI came to 2.61%.

Compound `CCCCCc1ccc(OCCOCC[n+]2ccccc2)c(CCCCC)c1` came in with an IFI of 4.54%.

Take `CCN1/C(=C/c2cccc[n+]2C)C=Cc2ccc(C)cc21`: the IFI worked out at 7.79%.

As to `CCN1C(=Cc2sc3ccccc3[n+]2C)C=Cc2ccc(C)cc21`, the IFI was found to be 23.8%.

Take `CCN1C=C(c2ccc(C)cc2)S/C1=C\c1sc2ccccc2[n+]1C`: the IFI was 14.7%.

For `CN1C=CC(=Cc2sc3ccccc3[n+]2C)C=C1`, the IFI is 0%.

As for `CCN1C(=Cc2sc3ccccc3[n+]2C)C=Cc2cccc(C)c21`, the IFI amounted to 23.1%.

For the compound `CCN1C(=Cc2sc3ccc(O)cc3[n+]2CC)C=Cc2cc(C)ccc21`, the IFI came out at 15.4%.
